Data: PubChem BioAssay (NCATS)
Records with an inconclusive call do not appear. A call without a number means that no potency is given here. The source made the active and inactive calls. The call rests on the fitted dose curve; in most records, active means well fitted inhibition curve with a large enough effect; inconclusive means small, poorly fitted or top-dose-only effect; inactive means flat fitted curve, though single readings scatter.
Potency means the concentration at half of the fitted maximal effect.

Each compound was assayed on Zika virus NS2B-NS3 protease (assay: Primary screen GU AMC qHTS for Zika virus inhibitors (AID 1347154; further: nearly all actives have a fitted effect of over 70% in size)). Settings: Zika NS2B-NS3 unlinked protease, AMC fluorogenic substrate; series mostly up to 54.1 µM.
Text: Avindra Nath, Ph.D., National Institute of Neurological Disorders and Stroke (NINDS), Bethesda, MD
Radhakrishnan Padmanabhan, Ph.D., Georgetown University (GU), Washington D.C.
Zika Virus causes congenital defects, including microcephaly and is associated with Guillain-Barre syndrome, eningoencephalitis and myelitis in infected adult. […] Using a target-based approach, we hope to establish a screening paradigm to uncover novel, cell-active NS2B-NS3 protease (Zika Virus) specific inhibitors from NCATS' collection of small molecules using qHTS.
Early Translation Branch (ETB)
National Center for Advancing Translational Sciences (NCATS), Rockville, MD
National Institute of Health (NIH), Bethesda, Maryland
Padmanabhan lab provided the NS2B hydrophilic domain and NS3 protease domain in a noncovalent complex used for the unlinked assay. Control compound aprotinin is obtained from Thermo Scientific (#78432; Waltham, Massachusetts). NS2B-NS3 AMC substrate (Bz-Nle-Lys-Arg-Arg-AMC; Nle-KRR-AMC) purchased from Bachem (#I-1995; Torrance, CA). Ac-VKTGKR-AMC purchased from Genscript or Bachem, Ac-FAAGKR-AMC purchased from Genscript, Ac-GLVKRR-AMC purchased from Genscript, Ac-LKKR-AMC purchased from Genscript.
GU AMC unlinked NS2B-NS3 protease qHTS protocol
Briefly, 3 microL of Zika virus unlinked NS2B-NS3 protease (25 nM for linked final concentration), in assay buffer (10 mM Tris-HCl pH 8.0 with 0.01% Tween 20) was dispensed into a 1,536-well solid-bottom black plate (Greiner Bio One, Monroe, NC). […] Plates were then read immediately on a ViewLux High-throughput CCD imager (PerkinElmer, Waltham, MA) equipped with standard UV fluorescence optics (340(30) nm excitation, 450(20) nm emission) then incubated (room temperature, protected from light) for 15 minutes (~20% conversion). The change in fluorescence intensity over the 15-minute reaction period was normalized against no-inhibitor and no-enzyme controls and the resulting percent inhibition data were fitted to a 4-parameter Hill equation. Aprotinin was used as the intraplate control.
With `CNC1CCC(N(Cc2cccc(-c3ccncc3)c2)C(=O)c2sc3ccccc3c2Cl)CC1` (stereo not given) the Potency was “inactive”. With `CC=C1C2C=C(C)CC1(N)c1ccc(=O)[nH]c1C2` (stereo not given) the Potency was “inactive”. With `NCC1CCC(C(=O)O)CC1` (stereo not given) the Potency was “inactive”. For `O=C(Nc1cccc(C(F)(F)F)c1)Nc1cc(S(=O)(=O)NC2CC2)ccc1-c1ccsc1`, the Potency was “inactive”. `CC(=O)OCC(=O)[C@@]1(O)CC[C@H]2[C@@H]3CCC4=CC(=O)C=C[C@]4(C)[C@@H]3[C@@H](O)C[C@@]21C` was tested, and the Potency was “inactive”. In the case of `COc1ccc(-c2oc3c(CC=C(C)C)c(O)cc(O)c3c(=O)c2O)cc1`, the Potency is reported as “inactive”. `CCNC(=O)CCCC=CC[C@@H]1[C@H](C=CC(O)CCc2ccccc2)[C@@H](O)C[C@@H]1O` (stereo not given in full) was tested, and the Potency was “inactive”. For `Cc1ccc2c(c1)C(=O)[C@]1(O)CCN(c3ccccc3)C1=N2`, the Potency was “inactive”. In the case of `C#CCN(C)CC1=Cc2ccccc2Oc2ccccc21`, the Potency is reported as “inactive”. In the case of `O=C(c1ccc(C(=O)N2CCC(N3CCCC3)CC2)c(Nc2ccccc2)c1)N1CCC(N2CCCC2)CC1`, the Potency is reported as “inactive”. In the case of `Clc1ccc(C2(c3ccc(-c4cn[nH]c4)cc3)CCNCC2)cc1`, the Potency is reported as “inactive”. With `CN(C(Cc1ccc(OS(=O)(=O)c2cccc3cnccc23)cc1)C(=O)N1CCN(c2ccccc2)CC1)S(=O)(=O)c1cccc2cnccc12` (stereo not given) the Potency was “inactive”. In the case of `N[C@@H](CC(=O)N1CCn2c(nnc2C(F)(F)F)C1)Cc1cc(F)c(F)cc1F`, the Potency is reported as “inactive”. `Cn1cnc(-c2cc3nccc(Oc4ccc(NC(=S)NC(=O)Cc5ccccc5)cc4F)c3s2)c1` was tested, and the Potency was “inactive”. For `CC1=C(C(=O)Nc2cc3cn[nH]c3cc2F)C(c2ccc(C(F)(F)F)cc2)CC(=O)N1` (stereo not given), the Potency was “inactive”. In the case of `NS(=O)(=O)c1cc(Cl)c(Cl)c(S(N)(=O)=O)c1`, the Potency is reported as “inactive”. In the case of `COC(=O)[C@H](c1ccccc1Cl)N1CCc2sccc2C1`, the Potency is reported as “inactive”. In the case of `CC[C@H](C)n1cc(C)c2c(C(=O)NCc3c(C)cc(C)[nH]c3=O)cc(-c3ccc(N4CCNCC4)nc3)cc21`, the Potency is reported as 21.5 µM (active). For `CCC(c1ccc(O)cc1)C(CC)c1ccc(O)cc1` (stereo not given), the Potency was “inactive”. `Fc1ccc(CNc2ncnc3ccc(F)cc23)cc1` was tested, and the Potency was “inactive”. For `Cc1cn([C@@H]2C[C@@H](O)[C@H](CO)O2)c(=O)[nH]c1=O`, the Potency was “inactive”. With `O=C(O)c1ccc(O)c2ncc(N3CCOCC3)cc12` the Potency was “inactive”. For `O=C(Nc1ncc(SCCN2CCCC2)s1)[C@]1(c2ccc(S(=O)(=O)C3CC3)cc2)C[C@@H]1C1CCCCC1`, the Potency was “inactive”. In the case of `CC1=C(CC(=O)O)c2cc(F)ccc2C1=Cc1ccc(S(C)=O)cc1` (stereo not given), the Potency is reported as “inactive”. For `CNc1nc(Nc2ccc(C(=O)N3CCOCC3)cc2OC)ncc1Cl`, the Potency was “inactive”. `C[C@H](CCC(=O)O)[C@H]1CC[C@H]2[C@H]3[C@@H](CC[C@]12C)[C@@]1(C)CC[C@@H](O)C[C@H]1C[C@@H]3O` was tested, and the Potency was “inactive”. `CCN(CCO)CCCOc1ccc2c(Nc3cc(CC(=O)Nc4cccc(F)c4)[nH]n3)ncnc2c1` was tested, and the Potency was “inactive”. `CCNC(=O)Nc1ccc(Oc2ncnc(N)c2C=NOC)cc1Cl` was tested, and the Potency was “inactive”. `C=CC[N+]1([C@H]2C[C@H]3[C@@H]4CC[C@H]5C[C@H](O)[C@@H](N6CCOCC6)C[C@]5(C)[C@@H]4CC[C@]3(C)[C@H]2OC(C)=O)CCCC1` was tested, and the Potency was “inactive”. `O=C(CC12CC3CC(CC(C3)C1)C2)Nc1cccc2nc(NCCNCCO)ccc12` was tested, and the Potency was “inactive”. For `CC1=C[C@@H]2[C@@H]([C@@H](O)C[C@@]3(C)[C@H]2C[C@@H](C)[C@]3(O)C(=O)CO)[C@@]2(C)Cc3cnn(-c4ccccc4)c3C=C12`, the Potency was “inactive”. With `CC(C)N(CCCNC(=O)Nc1ccc(C(C)(C)C)cc1)C[C@H]1O[C@@H](n2cc(Br)c3c(N)ncnc32)[C@H](O)[C@H]1O` the Potency was “inactive”. `CN1CCN(c2ncc(-c3cc(Cl)cc(Cl)c3Cl)c(N)n2)CC1` was tested, and the Potency was “inactive”. In the case of `CCOC(=O)N1CCN([N+]([O-])=NOc2cc(ON=[N+]([O-])N3CCN(C(=O)OCC)CC3)c([N+](=O)[O-])cc2[N+](=O)[O-])CC1`, the Potency is reported as “inactive”. With `CC[C@H](C=C[C@@H](C)[C@H]1CC[C@H]2[C@@H]3CC=C4C[C@@H](O)CC[C@]4(C)[C@@H]3CC[C@]12C)C(C)C` the Potency was “inactive”. `CON(C)C(=O)N1N=C(c2cc(F)ccc2F)S[C@]1(CCCN)c1ccccc1` was tested, and the Potency was “inactive”. `CCOc1ccccc1N=Nc1c(C)[nH]n(-c2nc(-c3ccccc3)cs2)c1=O` was tested, and the Potency was “inactive”. For `Nc1ccn([C@@H]2O[C@H](CO)[C@@H](O)[C@H]2O)c(=O)n1`, the Potency was “inactive”. With `Nc1ccc(-c2ccc3ncc4ccc(=O)n(-c5cccc(C(F)(F)F)c5)c4c3c2)cn1` the Potency was “inactive”. With `Cc1cccc2c1CC[C@H](CN1CCC(c3c(Cl)cccc3Cl)CC1)C[C@@H]2O` the Potency was “inactive”.
